HP1b binding inh – blocks HP1-beta chromodomain binding to methylated histone tails; Potency, µM (highest dose often 114 µM), inactives show at the top dose activity change, negative = inhibition, actives largely listed as inhibitors; 0.56% of 390,000 active; AlphaScreen HP1-beta / biotin-H3K9me3 peptide binding; AID 540317; note: potency is the fitted concentration of half-maximal effect; nearly all actives have a fitted effect of over 70% in size
Target sequence (P83916 whole entry, looked up): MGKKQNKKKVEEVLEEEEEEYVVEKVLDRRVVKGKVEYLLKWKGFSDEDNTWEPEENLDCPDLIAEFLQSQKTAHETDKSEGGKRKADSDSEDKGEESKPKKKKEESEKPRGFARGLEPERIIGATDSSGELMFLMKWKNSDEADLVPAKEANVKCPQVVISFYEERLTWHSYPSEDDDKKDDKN
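Compound inhibition of the preformed complex between 50 nM HP1-beta and 50 nM biotinylated H3K9me3 peptide was read by AlphaScreen. Buffer was PBS pH 7.4 with 0.01% Tween-20. Incubations ran 30 min at room temperature, with 10 ug/mL donor/acceptor beads.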
Six1-Eya2 blk – Six1/Eya2 interaction inhibition; 0.56% of 360,000 active; AlphaScreen GST-Six1/His-Eya2 binding, biochemical; hits give low values; activity change, % (no concentration beside the values); in the data active = activity change below about -65%; inconclusive = mostly about -30% to -63%; note: % is set by controls: 0 for no effect and ±100 for the full control effect
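Six1/Eya2 binding was read as AlphaScreen signal after compounds were pinned into GST-Six1 plus His-tagged Eya2 (5X stock 250/500 nM) in pH 8.0 Tris/NaCl/TCEP buffer, beads added, then incubated 1 h, 37 C, dark.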
JMJD2A Tudor – JMJD2A Tudor domain (human) inhibition; AlphaScreen JMJD2A-Tudor / H3K4me3 peptide binding; O75164; Potency, µM (series often up to 114 µM), for the others: at the top dose activity change, negative = inhibition, usual class: inhibitors; 4.4% of 390,000 active; note: potency is the fitted concentration of half-maximal effect; % is set by controls: 0 for no effect and ±100 for the full control effect; nearly all actives have a fitted effect of over 50% in size
CtBP-E1A inh – CtBP/E1A binding inhibition. AlphaScreen GST-E1A/His-CtBP binding, 1536-well; hits give low values. AID 651724. 0.49% of 340,000 active. activity change, % (no concentration beside the values); in the data active = activity change below about -65%; inconclusive = mostly about -30% to -63%; note: % is set by controls: 0 for no effect and ±100 for the full control effect
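Protein mix (5X: 125 nM each GST-E1A, His-CtBP) was incubated with pinned compound 2 h at 37 deg C in dark, in 50 mM Tris pH 8.0 buffer with 300 mM NaCl. Glutathione donor and nickel acceptor beads followed; AlphaScreen signal read after 1 h.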
G9a inh – G9a (human) methyltransferase inhibition | 8.8% of 350,000 active | Potency, µM (top dose mostly 102 µM), for inactives: top-dose activity, negative = inhibition, usual class: inhibitors | G9a H3K9 monomethylation, AlphaScreen, 2 h | AID 504332; note: potency is the fitted concentration of half-maximal effect; % is set by controls: 0 for no effect and ±100 for the full control effect; nearly all actives have a fitted effect of over 75% in size
Target sequence (Q96KQ7 913-1193 limits assumed): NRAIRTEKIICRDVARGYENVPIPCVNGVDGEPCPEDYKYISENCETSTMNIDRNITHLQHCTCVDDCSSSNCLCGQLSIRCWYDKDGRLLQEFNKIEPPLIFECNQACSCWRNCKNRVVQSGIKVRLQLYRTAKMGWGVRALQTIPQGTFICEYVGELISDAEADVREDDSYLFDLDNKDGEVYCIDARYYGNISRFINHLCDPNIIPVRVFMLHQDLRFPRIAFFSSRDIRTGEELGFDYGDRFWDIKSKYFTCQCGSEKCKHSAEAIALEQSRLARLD
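AlphaScreen detection with an anti-monomethyl H3K9 antibody quantified product after a 2 h room-temperature reaction containing 500 nM biotinylated H3K9 peptide, 20 µM SAM and 20 nM enzyme, which had been preincubated 15 min with compound.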
BAZ2B block – BAZ2B (human) inhibition; Q9UIF8; AlphaScreen BAZ2B-H3K14Ac peptide displacement; Potency, µM (highest dose often 114 µM), for the others: at the top dose activity change, negative = inhibition, usual class: inhibitors; 4.4% of 360,000 active; AID 504333; note: potency is the fitted concentration of half-maximal effect; % is set by controls: 0 for no effect and ±100 for the full control effect; nearly all actives have a fitted effect of over 60% in size
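Multi-concentration screen (max 110 uM) measuring displacement of acetylated histone H3 peptide from BAZ2B by AlphaScreen, using 50 nM protein, 50 nM peptide and 10 ug/mL streptavidin donor plus Ni-chelate acceptor beads.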
The depositor's hits bear a star; ? = inconclusive; / = no result given; [ ] = another dose, or the depositor's remark. In the library only some 10% were active in any assay of this set; here they are far more common. Unless noted, calls come from the whole dose curve; as a rule, active = well fitted inhibition curve with a large enough effect; inconclusive = small, poorly fitted or top-dose-only effect; inactive = no such curve, though single readings can be large or run the other way.

SMILES	HP1b binding inh	Six1-Eya2 blk	JMJD2A Tudor	CtBP-E1A inh	G9a inh	BAZ2B block
Cc1cc(NC(=O)CSc2ccccn2)no1	34%	5	-19%	/	45µM*	0%
COc1ccc(-n2c(=O)c3ccccc3n(Cc3ccccc3C)c2=O)c(OC)c1	10%	/	-20%	/	-3%[59 µM]	-10%
Cc1cc(OC(C)C(=O)NCC(O)c2ccccc2)c2c(C)cc(=O)oc2c1 (centres undefined)	50%	8	-14%	-5	3%	-12%
C/C(=N\NC(=O)c1cc(-c2cccc([N+](=O)[O-])c2)n[nH]1)c1ccccc1O	27%	-2	14µM*	-5	16%	8.9µM*
O=C1[C@H](Cc2ccccc2)NCCCC[C@H](c2ccco2)N1Cc1ccccc1	4%	-8	-31%	-3	/	/
NC(=O)c1c(NC(=O)c2ccncc2)sc2c1CCCCCC2	29%	-5	-18%	-4	-6%	-29%
Cc1nn(-c2ccccc2)c2c1C(c1ccc([N+](=O)[O-])cc1)C(C#N)=C(N)O2 (centres undefined)	0%	-14	-33%	/	50µM*	?
COc1cccc(N=Nc2c(=O)[nH]n3c(=O)cc(C)[nH]c23)c1	-7%	0	?	-17	?	50µM*
c1ccc(Oc2cccc(OCCCCN3CCCC3)c2)cc1	-28%	-1	35µM*	-12	?	56µM*
CCOC(=O)c1c[nH]n(-c2ccccc2)c1=O	31%	1	-8%	6	-36%	-6%
Cc1ccccc1OCc1nnc(SC(C)C(=O)O)n1-c1ccccc1 (centres undefined)	/	-2	/	5	/	/
O=C(CN1CCCN(Cc2ccccc2Cl)S1(=O)=O)NCc1ccccc1	35%	/	4%	/	?	-31%
CCOc1ccccc1C(=O)Nc1cc(-c2ccc(C)cc2)no1	41%	/	-11%	/	-7%[59 µM]	-9%
O=Nc1c(O)n(Cc2ccc(Cl)cc2Cl)c2ccccc12	-3%	-19	?	-17	?	45µM*
COc1cc(OC)c(CNC2CCCCCC2)cc1Br	-12%	5	10µM*	-9	35µM*	?
Cc1ccc2ccc(C(Nc3cccc(C(F)(F)F)c3)c3cccnc3)c(O)c2n1 (centres undefined)	5%	-5	?	/	10µM*	-25%
COc1ccc(S(=O)(=O)CCC(=O)Nc2cc(C)ccc2OC)cc1	33%	3	-13%	/	28µM*	-1%
C#CCOCCOCCOCCNc1nc(N2CCN(C(=O)C(Cc3cc4ccccc4[nH]3)n3cc(C(N)Cc4ccc(O)cc4)nn3)CC2)nc(N2CCN(C(=O)C(CCC(=O)O)n3cc(C(N)C(C)CC)nn3)CC2)n1 (centres undefined)	-6%	-20	45µM*	-24	-29%[2.33 µM]	32µM*
COc1ccc(N2CC(C(=O)N[C@H](C(=O)NC(C)c3ccccc3)C(C)C)CC2=O)cc1 (some centres undefined)	8%	6	-10%	/	20%	-1%
Oc1ccc(/C=N/n2cnn(Cc3ccccc3Cl)c2=S)c(O)c1	-31%	1	?	-2	3.2µM*	-29%
Nc1c(C(=O)OCC(=O)Nc2cccc([N+](=O)[O-])c2)[nH]c(=O)[nH]c1=O	13%	?	79µM*	-1	/	/
CCOC(=O)c1c(C)[nH]c(C2=NNC(=Nc3ccccc3OC)SC2)c1C	?	?	50µM*	?	?	?
CC(C)(CO)[C@H](O)C(=O)NCCCO	/	/	/	/	16%[21.5 µM]	/
COc1ccc(NC(=O)/C=C\C(=O)N(c2ccc(C(C)C)cc2)C(C(=O)NCc2ccco2)c2ccc(C)cc2)cc1 (centres undefined)	44%	/	-32%	/	?	-17%
C#CCOCCOCCOCCNc1nc(N2CCN(C(=O)CCCCCCCCCCNC(=O)[C@@H](CCC(=O)O)n3cc(CCCCCN)nn3)CC2)nc(N2CCN(C(=O)CCCCCCCCCCNC(=O)[C@H](CO)n3cc(CCCCCN)nn3)CC2)n1	-12%	-4	?	-1	-7%[2.33 µM]	-38%
CCNC(=O)C1CCCc2c1[nH]c1ccc(Cl)cc21 (centres undefined)	0%	0	-15%[57.1 µM]	15	-8%[59 µM]	79µM*
O=C(Cn1cnc2sc(-c3ccccc3)cc2c1=O)NCc1ccccc1	5%	4	-25%	-5	?	14%
